# Assay outcomes (PubChem BioAssay)
# Only some compounds are listed: those with a hit (about 1.8% of all), similar ones and a draw of the others.
# LYPLA1 counter = blocks human lysophospholipase 1, a PME1 counter-screen | O75608 | recombinant LYPLA1, FP-Rh probe fluorescence polarization | inhibition, % at 5.9 µM | 0.16% of 320,000 active | AID 2174;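 active means inhibition above the mean of all tested compounds plus 3 SD, set per campaign, cut at about 14% in these data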;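 further: inhibitors block serine hydrolase probe labeling of LYPLA1 so polarization falls; 0% = enzyme with DMSO and 100% = wells lacking LYPLA1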
# Fam108B inh = Fam108B inhibition, counter-screen for RBBP9 inhibitors; inhibition, % at 9.51 µM; recombinant Fam108B, FP-Rh probe fluorescence polarization; 0.33% of 300,000 active;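 active means inhibition above the screen mean inhibition plus 3 SD, computed separately per campaign, cut at about 18% in these data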;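 further: inhibitors lower polarization as less probe binds the enzyme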
# GSTO1 inh = blocks human GSTO1 in RBBP9 counter-screen. 1.1% of 300,000 active. recombinant GSTO1, activity-based probe fluorescence polarization. AID 1974. P78417. inhibition, % at 5.96 µM;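 active means inhibition above the campaign mean inhibition plus 3 SD, cut at about 35% in these data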;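 further: 0% = GSTO1-1 with DMSO and 100% = wells lacking GSTO1-1 enzyme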
# LYPLA2 inh = counter-screen for PME1 inhibitors: inhibitors of human LYPLA2; inhibition, % at 5.9 µM; 0.38% of 320,000 active; recombinant LYPLA2, FP-Rh probe fluorescence polarization; O95372;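 active means inhibition above the screen-wide mean plus 3 SD, limit set per campaign, cut at about 26% in these data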;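 further: 0% = LYPLA2 with DMSO and 100% = wells lacking LYPLA2 enzyme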
# PME-1 inh = blocks human protein phosphatase methylesterase 1; Q9Y570; recombinant PME-1, FP-Rh probe fluorescence polarization; inhibition, % at 5.9 µM; 0.53% of 320,000 active; AID 2130;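 active means inhibition above the campaign mean of all compounds plus 3 SD, cut at about 26% in these data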;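 further: competitive labeling of PME-1 active site by serine hydrolase directed probe; 0% = PME-1 with DMSO and 100% = wells lacking PME-1 enzyme; inhibitors block probe labeling so polarization falls and inhibition rises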
# PAD4 inh = blocks human protein arginine deiminase 4; Q9UM07; inhibition, % at 6.36 µM; 0.41% of 330,000 active; recombinant PAD4, RCA probe fluorescence polarization;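 active means percent inhibition above a cutoff equal to the mean of all tested compounds plus 3 SD, cut at about 15% in these data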;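 further: 0% = PAD4 with RCA probe and DMSO and 100% = probe without PAD4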
# Target sequence (Q9UM07 whole entry, looked up): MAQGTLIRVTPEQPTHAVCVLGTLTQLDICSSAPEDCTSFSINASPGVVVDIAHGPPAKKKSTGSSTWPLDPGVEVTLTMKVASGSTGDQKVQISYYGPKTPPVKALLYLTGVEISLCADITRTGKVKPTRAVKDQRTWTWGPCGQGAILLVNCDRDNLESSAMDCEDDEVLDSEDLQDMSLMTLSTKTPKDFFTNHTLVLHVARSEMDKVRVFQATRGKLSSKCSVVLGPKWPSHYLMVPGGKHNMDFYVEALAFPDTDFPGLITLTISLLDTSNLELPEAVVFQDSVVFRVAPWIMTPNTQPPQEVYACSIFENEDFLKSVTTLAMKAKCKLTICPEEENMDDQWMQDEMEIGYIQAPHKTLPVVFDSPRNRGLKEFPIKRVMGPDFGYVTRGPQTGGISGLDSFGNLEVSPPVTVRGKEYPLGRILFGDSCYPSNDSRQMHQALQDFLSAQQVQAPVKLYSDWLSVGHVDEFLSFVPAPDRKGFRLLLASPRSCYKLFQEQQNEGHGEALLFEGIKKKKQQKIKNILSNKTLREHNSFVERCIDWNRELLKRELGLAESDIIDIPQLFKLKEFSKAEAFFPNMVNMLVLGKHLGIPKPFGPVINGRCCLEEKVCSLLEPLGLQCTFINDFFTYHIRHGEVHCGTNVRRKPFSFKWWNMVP
# Fam108b inh conf = Fam108b (mouse) hydrolase inhibition, confirmation assay | AID 1978 | inhibition, % at 9.51 µM | recombinant Fam108b, FP-Rh probe fluorescence polarization | shares compounds with Fam108B inh | 44% of 930 active;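 active means inhibition above a limit from the primary screen, the mean over all compounds plus 3 SD, cut at about 19% in these data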;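 further: 0% = median of active Fam108b wells and 100% = catalytically dead S170A mutant; inhibitors free the probe so polarization falls as inhibition rises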
# Fam108b inh = mouse ABHD17B inhibition; shares compounds with Fam108B inh; 44% of 260 active; recombinant Fam108b, gel-based ABPP, fluorophosphonate probe; inhibition, % at 20 µM; in the data active means inhibition above about 40%
# GSTO1 confirm = confirmation of human GSTO1 inhibitors; AID 2176; recombinant GSTO1, probe fluorescence polarization; 54% of 2,400 active; shares compounds with GSTO1 inh; inhibition, % at 5.96 µM;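 active means inhibition above the primary screen's cutoff, its mean inhibition plus 3 SD, cut at about 35% in these data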;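 further: loss of polarization as inhibitors block binding of rhodamine sulfonate ester activity probe; 0% = GSTO1 with DMSO and 100% = wells lacking GSTO1 enzyme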
# Numbers without * were called inactive; x = no result shown; ! = not active in a repeat.
SMILES,LYPLA1 counter,Fam108B inh,GSTO1 inh,LYPLA2 inh,PME-1 inh,PAD4 inh,Fam108b inh conf,others
CC(C)C1=Nc2cccc3cccc(c23)N1,-2.1,0.6,15.6,-4.6,4.5,-0.1,x,
Cn1c2ccccc2c2cc(/C=N/NC(=O)c3cc(O)ccc3O)ccc21,-7.3,45.6*,82.2*,3.0,50.3*,1.8,40.4*,GSTO1 confirm=40.0*
CC(Sc1ccccc1)C(=O)NNC(=O)c1ccncc1 (configuration not stated),0.8,1.3,-7.7,-5.7,3.8,-6.6,x,
O=C(N/C(=C\c1ccccc1)C(=O)N1CCOCC1)c1ccco1,-6.2,42.2*,4.0,-3.7,-11.5,3.2,0.3,
CCc1nc2ccccc2[nH]c1=O,-0.7,4.0,-12.5,-0.4,-0.9,-6.5,x,
COC(=O)c1ccc(=O)c2nc3/c(=C/O)c(O)cc(=O)c3[nH]c12,-5.1,33.4*,74.7*,3.5,14.3,14.2,48.5*,GSTO1 confirm=71.1*
CCOc1ccc(/C=N/Nc2cc(C)nc(N3CCOCC3)n2)cc1,-5.5,4.5,0.3,-3.4,7.6,0.1,x,
CCOc1ccccc1CN1CCC(n2nccc2NC(=O)CCc2ccccc2)CC1,-4.2,-3.4,0.0,-1.3,-1.1,0.3,x,
CCOc1ccccc1/C=C(\C#N)C1=CCCC1,-3.0,1.1,0.6,2.9,3.4,-3.7,x,
O=S(=O)(Nc1ccc(N=Nc2ccccc2)cc1)c1ccccc1,-6.4,1.5,5.4,-10.2,-0.7,-2.0,x,
c1coc(-c2nc(-c3ccco3)c(-c3ccco3)nc2-c2ccco2)c1,-15.4,71.4*,79.9*,-0.9,4.1,44.6*,9.6,GSTO1 confirm=36.7*
CC(=O)c1cc(O)c2ccccc2c1O,6.3,31.2*,46.3*,0.6,39.2*,3.9,17.6,GSTO1 confirm=39.1*
NC(=O)c1ccc(-c2nnc(Nc3ccc(S(N)(=O)=O)cc3)c3ccccc23)cc1,-3.8,-2.3,-9.4,4.4,-0.4,-2.0,x,
CCOc1ccc(-c2csc(/C(C#N)=C\c3ccc(O)c([N+](=O)[O-])c3)n2)cc1,5.5,25.0*,43.1*,10.6,25.8,-1.0,5.8,GSTO1 confirm=53.9*
COc1cc(/C=N/Nc2nc3ccccc3s2)cc([N+](=O)[O-])c1O,8.9,21.4*,48.1*,4.7,62.5*,-3.4,12.3,GSTO1 confirm=50.2*
COc1cccc(CNS(=O)(=O)c2c(C)[nH]c(C)c2C(=O)N2CCCCC2)c1,-0.7,-0.6,0.8,4.0,-2.8,7.4,x,
Cc1ccc(S(=O)(=O)CCC(=O)Nc2ccccc2C)cc1,-2.4,3.3,-5.1,-5.3,-3.1,0.0,x,
CCOc1ccccc1Oc1c(C)oc2c(CN3CCN(CCO)CC3)c(O)ccc2c1=O,0.1,5.9,11.8,-1.2,0.5,-2.5,x,
O=C(NCc1ccccc1)c1ccc2nc(-c3ccco3)c(-c3ccco3)nc2c1,-17.1,19.5*,67.2*,-4.8,16.2,-12.8,17.6,GSTO1 confirm=24.2
CN1C(=O)/C(=C/c2ccc(-c3ccccc3[N+](=O)[O-])o2)SC1=Nc1ccc(Cl)c(C(=O)O)c1,-0.3,30.3*,72.4*,2.9,12.1,11.5,11.2,GSTO1 confirm=79.4*
COc1ccc2oc(=O)c(-c3csc(Nc4cccc(O)c4)n3)cc2c1,1.3,34.1*,-22.3,15.8,47.3*,-4.9,39.4*,Fam108b inh=100.0*
N#C/C(=N\Nc1ccc(F)cc1)C(=O)C1CC1,-1.5,-0.8,2.7,3.5,4.0,-4.4,x,
CN(C)c1ncc(C2=C(Cl)C(=O)C(N3CCCC3)=C(Cl)C2=O)s1,-2.9,25.7*,87.7*,0.1,4.3,7.4,-4.1,GSTO1 confirm=81.1*
C=CCSC1=N/C(=C/c2ccsc2)C(=O)N1c1ccccc1,-6.8,-1.0,3.0,-5.0,-2.4,-0.7,x,
C/C(=N\NC(=O)c1cc(O)cc(O)c1)c1ccc(NC(=O)Cc2ccccc2)cc1,-7.8,26.6*,37.8*,3.5,1.6,-1.0,9.7,GSTO1 confirm=46.7*
CC(=O)O[C@H]1[C@H](O)[C@H](Oc2c(O)c(C)c3c4c2[C@@H](C)CC[C@@H]4[C@@H](C)C[C@H]3C=C(C)C)O[C@@H](C)[C@H]1O,x,x,x,x,x,-4.3,x,
COCCOC(=O)c1c(C)n(C)c2ccc(OC(=O)N3CCOCC3)cc12,2.1,3.4,-0.1,-1.4,-7.6,0.2,x,
